Structures are written as SMILES. Records with an inconclusive call do not appear. Values without a mark were called inactive. Activity calls are given as the source filed them. The call rests on the fitted dose curve; in most records, active means well fitted cell-killing curve with a large enough effect; inconclusive means small, poorly fitted or top-dose-only effect, or effect the other way; inactive means flat fitted curve, though single readings scatter. Where a SMILES comes first, the peptide text is derived from it. [ ]: non-standard residue; d: D form. Ala(indol-2-yl) = N[C@@H](Cc1cc2ccccc2[nH]1)C(=O)O; Aib = CC(C)(N)C(=O)O
On the % scale 0 is the no-effect control and ±100 the full control effect; potency means the concentration at half of the fitted maximal effect.

The subject of one assay is PA-1. The experiment in a line: Primary qHTS to identify gynecologic anti-cancer compounds using libraries of approved drugs and bioactive compounds (AID 1345084). Further: nearly all actives have a fitted effect of over 55% in size. The note with it: Gynecologic cancer cell panel viability, ATPlite luminescence, 48 h; series mostly up to 57.5 µM; activity change, negative = cytotoxicity: at the top concentration. The procedure, abridged: (§1)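 48 h compound exposure at 37 C, 5% CO2; five-point qHTS. ATPlite luminescence readout of cell ATP.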
As to `COC1CC(O[C@H]2CC[C@]3(C=O)C4CC[C@]5(C)[C@@H](C6=CC(=O)OC6)CC[C@]5(O)[C@@H]4CC[C@@H]3C2)OC(C)C1O[C@@H]1O[C@H](CO)[C@@H](O[C@@H]2O[C@H](CO)[C@@H](O)[C@H](O)[C@H]2O)[C@H](O)[C@H]1O` (some centres not stated), the Potency is 447 nM (active).

For the molecule `C[C@]12CC[C@H](O)C[C@H]1CC[C@@H]1[C@@H]2[C@H](O)C[C@]2(C)[C@@H](c3ccc(=O)oc3)CC[C@]12O`, the Potency is 355 nM (active).

On to `C[C@H]1O[C@@H](O[C@H]2CC[C@]3(CO)C4CC[C@]5(C)[C@@H](C6=CC(=O)OC6)CC[C@]5(O)[C@@H]4CC[C@H]3C2)[C@H](O)[C@H](O)[C@@H]1O[C@@H]1O[C@H](CO)[C@@H](O)[C@H](O)[C@H]1O` (some centres not stated), for which the Potency was 3160 nM (active).

For `CC1=C[C@H]2O[C@@H]3[C@H](O)[C@@H](O)[C@](C)([C@@]2(CO)C[C@@H]1O)[C@]31CO1`, the Potency is 3980 nM (active).

As for `C[C@H]1O[C@@H](n2cnc3c(N)ncnc32)C[C@@H]1O`, the “activity change, negative = cytotoxicity” value is -6.12%.

Turning to `CC[C@H]1C2CC3[C@@H]4N(C)c5ccccc5[C@]45C[C@@H]([C@H]2[C@H]5O)N3[C@@H]1O`, the “activity change, negative = cytotoxicity” value is 3.16% [at 38.5 µM].

For `CO[C@@H]1C[C@H](O[C@H]2CC[C@@]3(C)C(CCC4C3CC[C@]3(C)[C@@H](C5=CC(=O)OC5)[C@@H](OC(C)=O)CC43O)C2)O[C@H](C)[C@@H]1O[C@H]1O[C@H](CO[C@@H]2O[C@H](CO)[C@@H](O)[C@H](O)[C@H]2O)[C@@H](O)[C@H](O)[C@H]1O` (some centres not stated), the Potency is 2000 nM (active).

Turning to `CC[C@@]1(O)C(=O)OCc2c1cc1n(c2=O)Cc2cc3c(OC)cccc3nc2-1`, the Potency is 89.1 nM (active).

With `CC(=O)O[C@H]1CC[C@@]2(CI)C(=CC[C@@H]3[C@@H]2CC[C@]2(C)C(=O)CC[C@@H]32)C1`, the “activity change, negative = cytotoxicity” value was 1.37%.

Consider `C=C1[C@@H](C)[C@H]2[C@H](Cc3ccccc3)NC(=O)[C@]23OC(=O)/C=C/C(=O)CCC[C@@H](C)C/C=C/[C@H]3[C@@H]1O`, for which the Potency was 20000 nM (active).

`C[C@H](CCC(=O)O)C[C@H](C)C[C@H](C)C(=O)/C=C(\O)[C@H](C)C[C@H](C)C/C=C/[C@@H](C)[C@@H](O)[C@@H](C)[C@@H](O)C[C@@H]1CC[C@@](C)([C@H]2CC[C@@](C)([C@@H](C)O)O2)O1`: the “activity change, negative = cytotoxicity” value is -18.7% [at 25.3 µM].

With `CN(C)c1cc2c(cc1Sc1nc3c(N)nccc3n1CCNCC(C)(C)C)OCO2`, the Potency was 1410 nM (active).

Turning to `C[C@H]1C/C=C/[C@H]2[C@@H]3O[C@]3(C)[C@@H](C)[C@H]3[C@H](Cc4ccccc4)NC(=O)[C@]32OC(=O)O/C=C/[C@@](C)(O)C1=O`, the Potency is 2510 nM (active).

Consider `CC(C)(C)[C@]1(O)C[C@@H]2OC(=O)C[C@@]23C(=O)O[C@@H]2OC(=O)[C@@H](O)[C@]213`, for which the “activity change, negative = cytotoxicity” value was 21.2% [at 38.5 µM].

With `N#CC(O[C@@H]1O[C@H](CO)[C@@H](O)[C@H](O)[C@H]1O)c1ccccc1` (some centres not stated), the “activity change, negative = cytotoxicity” value is 8.11%.

For the molecule `COC1CC(O[C@H]2CC[C@]3(C)C4CC[C@]5(C)[C@@H](C6=CC(=O)OC6)[C@@H](OC(C)=O)C[C@]5(O)C4CC[C@@H]3C2)OC(C)C1O` (some centres not stated), the Potency was 891 nM (active).

As to `CC(=O)O[C@H]1CN2CCC1CC2`, the “activity change, negative = cytotoxicity” value is -2.87%.

Regarding `CC(=O)OC[C@]12C[C@H](O)C(C)=C[C@H]1O[C@@H]1[C@H](O)[C@@H](OC(C)=O)[C@@]2(C)[C@]12CO2`, the Potency is 1780 nM (active).

For `CC1=CC(=O)[C@@H](O)[C@]2(C)C3[C@@H](O)[C@@H]4OC(=O)[C@@H]([C@H]4C)[C@]3(C)C(=O)C[C@@H]12` (some centres not stated), the Potency was 2820 nM (active).

As to `CC[C@@H]1C[C@H]2CC[C@H](O2)[C@H](C)C(=O)O[C@@H](C)C[C@@H]2CC[C@@H](O2)[C@@H](C)C(=O)O[C@H](CC)C[C@H]2CC[C@H](O2)[C@H](C)C(=O)O[C@@H](C)C[C@@H]2CC[C@@H](O2)[C@@H](C)C(=O)O1`, the Potency is 355 nM (active).

In the next assay the test system is SKOV3. Described as above. The note with it: Gynecologic cancer cell panel viability, ATPlite luminescence, 48 h; series mostly up to 57.5 µM; activity change, negative = cytotoxicity: at the top concentration. The procedure, abridged: as §1
As to `CC(=O)O[C@@H]1[C@@H](O)[C@H]2O[C@@H]3C=C(C)[C@@H](O)C[C@]3(CO)[C@]1(C)[C@]21CO1`, the Potency was 1260 nM (active).

`CC(C)(NC(=O)[C@@H](N)Cc1ccc(O)cc1)C(=O)N[C@@H](Cc1cc2ccccc2[nH]1)C(=O)N[C@@H](Cc1ccccc1)C(=O)O` (H-Y[Aib][Ala(indol-2-yl)]F-OH): the activity change, negative = cytotoxicity was -8.69% [at 11.6 µM].

Take `CN[C@@H]1C[C@H]2O[C@@](C)([C@@H]1OC)n1c3ccccc3c3c4c(c5c6ccccc6n2c5c31)C(=O)NC4`: the Potency is 316 nM (active).

As to `CC1=C[C@H]2O[C@@H]3C[C@H]4OC(=O)/C=C/C=C/C(=O)OCC/C(C)=C/C(=O)OC[C@@]2(CC1)[C@]4(C)[C@]31CO1`, the Potency was 70.8 nM (active).

For the molecule `COC1CC(O[C@H]2CC[C@]3(C)C4CC[C@]5(C)[C@@H](C6=CC(=O)OC6)[C@@H](OC(C)=O)C[C@]5(O)C4CC[C@@H]3C2)OC(C)C1O[C@@H]1O[C@H](CO)[C@@H](O)[C@H](O)[C@H]1O` (some centres not stated), the Potency was 891 nM (active).

In the case of `Cc1c(Cl)c(OCC(=O)N2CCN(C)CC2)nc2sc(C(=O)NC3CC3)c(N)c12`, the “activity change, negative = cytotoxicity” value was 5.46%.

`C[C@H]1O[C@@H](O[C@H]2CC[C@]3(C=O)C4CC[C@]5(C)[C@@H](C6=CC(=O)OC6)CC[C@]5(O)[C@@H]4CC[C@]3(O)C2)C[C@@H](O)[C@@H]1O` (some centres not stated): the Potency is 112 nM (active).

With `COC1CC(O[C@H]2CC[C@]3(C=O)C4CC[C@]5(C)[C@@H](C6=CC(=O)OC6)CC[C@]5(O)[C@@H]4CC[C@@H]3C2)OC(C)C1O[C@@H]1O[C@H](CO)[C@@H](O[C@@H]2O[C@H](CO)[C@@H](O)[C@H](O)[C@H]2O)[C@H](O)[C@H]1O` (some centres not stated), the Potency is 398 nM (active).

Take `C[C@H]1O[C@@H](O[C@H]2CC[C@]3(CO)C4CC[C@]5(C)[C@@H](C6=CC(=O)OC6)CC[C@]5(O)[C@@H]4CC[C@H]3C2)[C@H](O)[C@H](O)[C@@H]1O[C@@H]1O[C@H](CO)[C@@H](O)[C@H](O)[C@H]1O` (some centres not stated): the Potency was 2820 nM (active).

`C[C@H]1O[C@@H](n2cnc3c(N)ncnc32)C[C@@H]1O`: the “activity change, negative = cytotoxicity” value is 5.88%.

As for `OCc1nnc2n1-c1ccc(Cl)cc1C(c1ccccc1Cl)=NC2`, the “activity change, negative = cytotoxicity” value is 17.4%.

`CC[C@H]1C2CC3[C@@H]4N(C)c5ccccc5[C@]45C[C@@H]([C@H]2[C@H]5O)N3[C@@H]1O`: the “activity change, negative = cytotoxicity” value was 0% [at 38.5 µM].

With `CO[C@@H]1C[C@H](O[C@H]2CC[C@@]3(C)C(CCC4C3CC[C@]3(C)[C@@H](C5=CC(=O)OC5)[C@@H](OC(C)=O)CC43O)C2)O[C@H](C)[C@@H]1O[C@H]1O[C@H](CO[C@@H]2O[C@H](CO)[C@@H](O)[C@H](O)[C@H]2O)[C@@H](O)[C@H](O)[C@H]1O` (some centres not stated), the Potency is 2000 nM (active).

Take `CC[C@@]1(O)C(=O)OCc2c1cc1n(c2=O)Cc2cc3c(OC)cccc3nc2-1`: the Potency is 447 nM (active).

Turning to `CC(=O)O[C@H]1CC[C@@]2(CI)C(=CC[C@@H]3[C@@H]2CC[C@]2(C)C(=O)CC[C@@H]32)C1`, the “activity change, negative = cytotoxicity” value was -3.23%.

`C=C1[C@@H](C)[C@H]2[C@H](Cc3ccccc3)NC(=O)[C@]23OC(=O)/C=C/C(=O)CCC[C@@H](C)C/C=C/[C@H]3[C@@H]1O`: the Potency was 25100 nM (active).

As for `CN(C)c1cc2c(cc1Sc1nc3c(N)nccc3n1CCNCC(C)(C)C)OCO2`, the Potency is 5620 nM (active).

As to `C[C@H]1C/C=C/[C@H]2[C@@H]3O[C@]3(C)[C@@H](C)[C@H]3[C@H](Cc4ccccc4)NC(=O)[C@]32OC(=O)O/C=C/[C@@](C)(O)C1=O`, the Potency was 2000 nM (active).

For the molecule `CC(C)(C)[C@]1(O)C[C@@H]2OC(=O)C[C@@]23C(=O)O[C@@H]2OC(=O)[C@@H](O)[C@]213`, the “activity change, negative = cytotoxicity” value was 0% [at 38.5 µM].

`N#CC(O[C@@H]1O[C@H](CO)[C@@H](O)[C@H](O)[C@H]1O)c1ccccc1` (some centres not stated): the “activity change, negative = cytotoxicity” value is 2.42%.

Turning to `COC1CC(O[C@H]2CC[C@]3(C)C4CC[C@]5(C)[C@@H](C6=CC(=O)OC6)[C@@H](OC(C)=O)C[C@]5(O)C4CC[C@@H]3C2)OC(C)C1O` (some centres not stated), the Potency was 794 nM (active).

In the case of `CC(=O)O[C@H]1CN2CCC1CC2`, the “activity change, negative = cytotoxicity” value was 17.4%.
